Test results reported in ChEMBL document CHEMBL1961873, “Compounds: GSK PKIS; Assays: Nanosyn kinase panel” (2012).

Target: Receptor tyrosine-protein kinase erbB-2 (Homo sapiens) (UniProt P04626)
Settings: at 0.1 µM
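Further: each value is the mean percent inhibition of ERBB2 over replicate measurements.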

Sequence of Receptor tyrosine-protein kinase erbB-2 (Homo sapiens) (P04626 whole entry): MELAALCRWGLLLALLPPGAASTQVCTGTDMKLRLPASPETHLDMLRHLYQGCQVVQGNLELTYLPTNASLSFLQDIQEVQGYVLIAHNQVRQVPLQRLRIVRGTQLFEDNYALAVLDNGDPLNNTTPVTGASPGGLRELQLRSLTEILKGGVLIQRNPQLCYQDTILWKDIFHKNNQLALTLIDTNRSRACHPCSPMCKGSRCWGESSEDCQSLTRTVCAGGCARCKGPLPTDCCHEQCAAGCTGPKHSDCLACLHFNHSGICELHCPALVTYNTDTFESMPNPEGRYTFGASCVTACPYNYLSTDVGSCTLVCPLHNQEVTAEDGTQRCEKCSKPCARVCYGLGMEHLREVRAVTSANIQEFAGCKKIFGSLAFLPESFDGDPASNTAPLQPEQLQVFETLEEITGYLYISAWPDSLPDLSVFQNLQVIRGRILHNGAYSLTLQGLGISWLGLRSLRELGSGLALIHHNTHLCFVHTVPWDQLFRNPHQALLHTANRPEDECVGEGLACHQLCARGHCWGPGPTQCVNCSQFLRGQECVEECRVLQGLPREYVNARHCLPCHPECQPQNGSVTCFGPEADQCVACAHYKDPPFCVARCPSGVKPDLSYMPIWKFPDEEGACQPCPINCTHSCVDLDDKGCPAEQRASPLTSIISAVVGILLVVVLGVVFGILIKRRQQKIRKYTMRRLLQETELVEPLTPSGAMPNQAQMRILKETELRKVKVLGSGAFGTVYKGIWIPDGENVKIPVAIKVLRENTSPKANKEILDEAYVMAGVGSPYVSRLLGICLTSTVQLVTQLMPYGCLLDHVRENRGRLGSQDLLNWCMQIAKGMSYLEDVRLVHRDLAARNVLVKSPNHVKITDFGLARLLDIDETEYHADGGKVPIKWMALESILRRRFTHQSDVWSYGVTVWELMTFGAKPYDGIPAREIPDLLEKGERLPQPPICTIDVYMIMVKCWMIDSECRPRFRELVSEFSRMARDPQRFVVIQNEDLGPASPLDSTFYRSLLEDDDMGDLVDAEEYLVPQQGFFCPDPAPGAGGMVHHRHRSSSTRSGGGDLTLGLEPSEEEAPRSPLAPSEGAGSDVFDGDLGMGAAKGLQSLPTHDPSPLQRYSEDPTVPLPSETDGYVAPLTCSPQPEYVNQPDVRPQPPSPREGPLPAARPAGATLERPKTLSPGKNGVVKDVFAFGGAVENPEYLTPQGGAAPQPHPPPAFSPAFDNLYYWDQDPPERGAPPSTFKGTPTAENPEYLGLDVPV

SMILES	inhibition
CN(C)C(=O)O[C@@H]1CN[C@@H](C#Cc2cc3ncnc(Nc4ccc(OCc5cccc(F)c5)c(Cl)c4)c3s2)C1	-1.37%
N#Cc1c(NC(=O)c2ccccc2F)sc2c1CCCC2	-3.55%
Cc1ccc2c(-c3ccnc(Nc4ccc5c(c4)OCCO5)n3)c(-c3ccc(C(F)(F)F)cc3)nn2n1	2.13%
COc1cccc(-n2nc(C)c3c(N/N=C(\C)c4ccncc4)ncnc32)c1	0.07%
NS(=O)(=O)c1ccc(N/N=C2\C(=O)Nc3ccc(Cl)cc32)cc1	2.29%
CCOc1nccc2c1nc(-c1nonc1N)n2CC	3.01%
Cc1ccc(C(=O)NC2CC2)cc1-c1ccc2[nH]ncc2c1	-5.76%
c1ccc(Nc2ncc(-c3ccccc3)o2)cc1	43.6%
Cc1cc(Cl)cc2c1NC(=O)C2=NNc1ccc(S(N)(=O)=O)cc1	2.46%
O=C1Nc2ccccc2/C1=C/Nc1ccc2[nH]c(=O)[nH]c2c1	3.93%
Nc1nccc(-c2c(-c3ccc(F)cc3)ncn2CCCN2CCOCC2)n1	4.07%
[O-][S+]1CCN(Cc2ccc(-c3ccc4ncnc(Nc5ccc(OCc6ccccc6)c(Cl)c5)c4c3)o2)CC1	37.5%
NS(=O)(=O)c1cccc(-c2cc3ccncc3cc2OCc2ccccc2)c1	1.13%
CCCN1CCCC(c2ccc(Nc3nc(Nc4cc(F)ccc4C(N)=O)c4cc[nH]c4n3)c(OC)c2)C1 (stereo unspecified)	2.27%
OCc1ccc(-c2nc(-c3ccccn3)c(-c3ccc4c(c3)OCO4)[nH]2)cc1	0.45%
COc1ccc(-c2nn3ncccc3c2-c2ccnc(Nc3cccc(C(F)(F)F)c3)n2)cc1	3.15%
